In PubChem BioAssay (Tox21) one finds Potency, outcome and activity change, negative = inhibition data, which are given here for 39 compounds.

Molecules are shown by their SMILES. Records with an inconclusive call do not appear. Where a call stands in place of a potency, no number is given. The source made the active and inactive calls. The call rests on the fitted dose curve.

For the first assay, the target named is Acetylcholinesterase (Homo sapiens) (UniProt P22303). Description: Acetylcholinesterase (AChE) small molecule antagonists: enzyme-based qHTS assay (AID 1347397). Further: nearly all actives have a fitted effect of over 55% in size. Conditions: Potency: AChE enzyme activity inhibition; outcome: AChE enzyme activity inhibition; series mostly up to 115 µM. In outline: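 In this quantitative HTS, compounds from the Tox21 10K collection were preincubated 30 min at ambient temperature with recombinant human AChE dispensed at 50 mU/mL. Hydrolysis of acetylthiocholine was then followed for 10 min by DTNB colour development.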
Sequence of Acetylcholinesterase (Homo sapiens) (P22303 whole entry, looked up): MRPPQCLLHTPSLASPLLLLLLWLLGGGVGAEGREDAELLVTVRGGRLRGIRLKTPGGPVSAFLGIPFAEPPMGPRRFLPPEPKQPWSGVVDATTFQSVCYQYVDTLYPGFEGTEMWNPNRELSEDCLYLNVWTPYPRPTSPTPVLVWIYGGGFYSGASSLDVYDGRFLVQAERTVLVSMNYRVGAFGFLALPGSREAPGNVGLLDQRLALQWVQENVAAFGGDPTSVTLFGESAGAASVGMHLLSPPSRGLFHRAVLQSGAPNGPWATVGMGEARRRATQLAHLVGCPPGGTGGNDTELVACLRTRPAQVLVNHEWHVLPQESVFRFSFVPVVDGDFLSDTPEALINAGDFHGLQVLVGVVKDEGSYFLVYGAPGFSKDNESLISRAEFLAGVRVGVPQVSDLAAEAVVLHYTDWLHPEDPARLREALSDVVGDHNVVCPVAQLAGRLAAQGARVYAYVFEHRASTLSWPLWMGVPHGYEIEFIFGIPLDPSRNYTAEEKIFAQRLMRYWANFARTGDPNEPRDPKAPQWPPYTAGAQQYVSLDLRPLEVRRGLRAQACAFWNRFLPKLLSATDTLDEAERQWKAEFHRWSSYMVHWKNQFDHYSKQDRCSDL
(Quantitative high-throughput screening tests each substance at several concentrations.)
For `CC(=O)Nc1cccc(N)c1`, the Potency result was “inactive”.
With `C[C@H]1NCc2cc(-c3ccc4c(=O)c(C(=O)O)cn(C5CC5)c4c3OC(F)F)ccc21`, the compound was classed as inactive.
Regarding `Cc1cccc([N+](=O)[O-])c1C(=O)O`, the Potency result was “inactive”.
As to `COCCOC(=O)C1=C(C)NC(C)=C(C(=O)OC/C=C/c2ccccc2)C1c1cccc([N+](=O)[O-])c1` (stereo not drawn), the Potency result is “inactive”.

Another assay shares this target. Description: Acetylcholinesterase (AChE) small molecule antagonists: fluorescence cell-based qHTS assay (AID 1347398). Further: nearly all actives have a fitted effect of over 50% in size. Conditions: SH-SY5Y cells; Potency: AChE activity; outcome: AChE activity; series mostly up to 115 µM. In outline: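 Cells (SH-SY5Y) attached overnight, were dosed with compound or DMSO vehicle for 30 min at 37 C, and then incubated 40 min at room temperature with acetylthiocholine and Thiolite Green; green fluorescence indexed AChE activity.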
As to `O=C(O)c1c2ccccc2cc2ccccc12`, the Potency result was “inactive”.
Turning to `Cc1onc(-c2c(Cl)cccc2Cl)c1C(=O)N[C@@H]1C(=O)N2[C@@H]1SC(C)(C)[C@@H]2C(=O)O`, the Potency entry was “inactive”.
Take `CC(C)CCCCOC(=O)c1ccccc1C(=O)OCCCCC(C)C`: the Potency entry is “inactive”.
The same measure, in the same setting: the same measure for `CC1(C)[C@@H](O)CC[C@]2(C)[C@H]3C(=O)C=C4[C@@H]5C[C@@](C)(C(=O)O)CC[C@]5(C)CC[C@@]4(C)[C@]3(C)CC[C@@H]12`: “inactive”; for `CC(C)c1cccc(C(C)C)c1NC(=O)NS(=O)(=O)c1cc(C(C)(C)O)co1`: “inactive”; for `CC(=O)OCC(=O)[C@@]1(OC(C)=O)[C@@H](C)C[C@H]2[C@@H]3C[C@H](F)C4=CC(=O)C=C[C@]4(C)[C@@]3(F)[C@@H](O)C[C@@]21C`: “inactive”.
For the compound `C=CCCCCCCCCCCCC`, the Potency result was “inactive”.
The same measure, in the same setting: as for `NC(=O)c1ccccc1C(N)=O`, the entry is “inactive”.
The same measure, in the same setting: the same measure for `O=Cc1ccc(F)cc1`: “inactive”; for `O=C1Cc2ccccc2N1c1c(Cl)cccc1Cl`: “inactive”.
In the case of `Cc1c[nH]c(=S)[nH]c1=O`, the Potency entry was “inactive”.
The same measure, in the same setting: as for `CCOC(=O)CS`, the entry is “inactive”; as for `Nc1nc(-c2ccccc2)cs1`, “inactive”; as for `CCCCCCCCCCCCN(CCCCCCCCCCCC)CCCCCCCCCCCC`, “inactive”.
Same read-out and setting: the same measure for `COC(C)(C)CC(C)=O`: “inactive”.
Regarding `Cc1ccc(N(CCO)CCO)cc1`, the Potency entry was “inactive”.
In the case of `O=S(O)CO`, the Potency entry is “inactive”.
The same measure, in the same setting: the same measure for `Cc1nc(C)nc(N2C[C@@H](C)N(c3ccnc([C@@H](C)O)n3)[C@@H](C)C2)n1`: “inactive”.
On the same count and under the same terms, the same measure for `CC(O)CN(CCCN(C)C)CCCN(C)C` (stereo not drawn): “inactive”; for `OCCc1ccncc1`: “inactive”; for `CCOC(=O)[C@@H](C)Oc1ccc(Oc2nc3ccc(Cl)cc3o2)cc1`: “inactive”.
Still for that read-out and setting: the same measure for `C=CCOc1nc(OCC=C)nc(OCC=C)n1`: “inactive”; for `C=CC1CC2C=CC1C2` (stereo not drawn): “inactive”; for `CCOC(=O)CC(=O)c1cc(F)c(Cl)nc1Cl`: “inactive”.
`Cc1ccc(Cl)cc1Cl`: the Potency entry was “inactive”.
For the compound `CC(C)=CCC/C(C)=C\C#N`, the Potency result was “inactive”.
Consider `COc1cc2nc(Cl)nc(N)c2cc1OC`, for which the Potency result was “inactive”.
For the compound `C=CCCCCCCCCC(=O)OCCCC`, the Potency entry is “inactive”.
The same measure, in the same setting: as for `CCC(C)(Oc1ccc(C2(c3ccc(OC(C)(CC)C(=O)O)cc3)CCCCC2)cc1)C(=O)O` (stereo not drawn), the entry is “inactive”; as for `CCOC(=O)[C@H](CCc1ccccc1)N[C@@H](C)C(=O)N1Cc2cc(OC)c(OC)cc2C[C@H]1C(=O)O`, “inactive”.
In the case of `C[C@@H](O)[C@H](N)C(=O)O`, the activity change, negative = inhibition was 4.69% [at 23.8 µM] (inactive).
`C=CCON/C(CCC)=C1\C(=O)CC(C)(C)C(C(=O)OC)=C1O`: the Potency entry was “inactive”.
Still for that read-out and setting: the same measure for `CC(C)=CCC[C@H](C)CCO`: “inactive”; for `CC(=O)Nc1ccc(S(N)(=O)=O)cc1`: “inactive”.
In the case of `NCC[C@H](O)C(=O)N[C@@H]1C[C@H](N)[C@@H](O[C@H]2O[C@H](CN)[C@@H](O)[C@H](O)[C@H]2O)[C@H](O)[C@H]1O[C@H]1O[C@H](CO)[C@@H](O)[C@H](N)[C@H]1O`, the activity change, negative = inhibition was 5.79% [at 0.439 µM] (inactive).
Regarding `CC(=O)Nc1cccc(N)c1`, the Potency entry is “inactive”.
As to `C[C@H]1NCc2cc(-c3ccc4c(=O)c(C(=O)O)cn(C5CC5)c4c3OC(F)F)ccc21`, the result was inactive.
On to `Cc1cccc([N+](=O)[O-])c1C(=O)O`, for which the Potency entry was “inactive”.
Same read-out and setting: as for `COCCOC(=O)C1=C(C)NC(C)=C(C(=O)OC/C=C/c2ccccc2)C1c1cccc([N+](=O)[O-])c1` (stereo not drawn), the entry is “inactive”.
